Bioassay records: PubChem, National Center for Advancing Translational Sciences (NCATS)
Many of the other results were omitted from the sample, so hits are more common in it than they were.
Methyltransferases: Primary Screen for Target Class Profiling of Small Molecule Inhibitors of Methyltransferases | AID 1745853, 2022 | calls only at 40 µM | hit rate 3.9% among 25,000 | purified enzyme, MTase-Glo SAH luminescence; active compounds read low; call rule not given here
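Each enzyme was assayed with SAM and its substrate. SAH formation detected by MTase-Glo luminescence; single-point 40 uM screen[…].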
MTase-Glo counter: inhibits MTase-Glo coupling enzymes without methyltransferase | shares compounds with Methyltransferases | MTase-Glo coupled enzymes, SAH conversion luminescence, no MTase | Potency, µM (titrated, usually from 57.3 µM), inactives show at the highest dose activity change, negative = inhibition, actives largely listed as inhibitors | hit rate 6% among 180 | AID 1745851; active = well fitted inhibition curve with a large enough effect; inconclusive = small, poorly fitted or top-dose-only effect; note: potency is the fitted concentration of half-maximal effect
* = called active by the depositor; i = inactive; ? = inconclusive; + = active, no number; [ ] = remark or other dose. % is set by controls: 0 for no effect and ±100 for the full control effect.

SMILES | Methyltransferases | others
Cc1ccccc1NC(=O)N1Cc2ccccc2-n2cccc2C1C(C)C (stereo not given) | i
CC(C)NC(=O)NC[C@H]1C[C@@H]2CCN1C[C@@H]2CN1CCC(Cc2ccccc2)CC1 | i
CC[C@@H](CO)NC(=O)[C@@H]1C=C2c3cccc4[nH]cc(c34)C[C@H]2N(C)C1 | +
Cc1cccc(C2c3cccn3-c3ccccc3CN2C(=O)Nc2ccc(C)cc2Cl)c1 (stereo not given) | i
Cc1cc(C)cc(NC(=O)N2Cc3ccccc3-n3cccc3C2c2ccc(Cl)cc2)c1 (stereo not given) | i
CC(C)CCNC(=O)N1Cc2ccccc2-n2cccc2C1c1ccc(F)cc1 (stereo not given) | i
C=C[C@H]1CN2CC[C@H]1C[C@@H]2CNC(=O)Nc1ccc(Br)cc1 | + | MTase-Glo counter=-30%[85.7 µM]
CCc1ccc(C2c3cccn3-c3ccccc3CN2C(=O)Nc2ccccc2F)cc1 (stereo not given) | i
CCOc1ccc(NC(=O)N2Cc3ccccc3-n3cccc3C2CC)cc1 (stereo not given) | i
CCCNC(=O)N1Cc2ccccc2-n2cccc2C1c1ccc(OC)cc1 (stereo not given) | i
CCCNC(=O)N1Cc2ccccc2-n2cccc2C1c1ccc(CC)cc1 (stereo not given) | i
COc1ccc(C2c3cccn3-c3ccccc3CN2C(=O)Nc2ccc(C)cc2C)cc1 (stereo not given) | i
CC1Oc2cc3c(-c4c(O)cc(O)c5c(O)c6c(cc45)OC(C)C(C)C6=O)c(O)cc(O)c3c(O)c2C(=O)C1C (stereo not given) | +
O=C(Nc1ccccc1Cl)N1Cc2ccccc2-n2cccc2C1c1ccccc1 (stereo not given) | i
O=C(NCCc1ccccc1)N1Cc2ccccc2-n2cccc2C1c1cc(F)cc(F)c1 (stereo not given) | i
CC1CCCC(=O)CCC/C=C/c2cc(O)cc(O)c2C(=O)O1 (stereo not given) | +
CCC1c2cccn2-c2ccccc2CN1C(=O)Nc1cccc(Br)c1 (stereo not given) | i
Cc1ccc(NC(=O)N2Cc3ccccc3-n3cccc3C2c2ccccc2)cc1 (stereo not given) | i
COC(=O)c1cccc(NC(=O)N2Cc3ccccc3-n3cccc3C2c2ccc(SC)cc2)c1 (stereo not given) | i
COc1ccc(OC)c(NC(=O)N2Cc3ccccc3-n3cccc3C2c2cccc(Cl)c2)c1 (stereo not given) | i
Cc1ccccc1NC(=O)N1Cc2ccccc2-n2cccc2C1c1ccc(F)cc1 (stereo not given) | i
O=C(Nc1ccc(F)cc1F)N1Cc2ccccc2-n2cccc2C1c1ccccc1 (stereo not given) | i
NC(=O)c1ccc(N2CC3CCC(C2)N3CC(F)(F)F)nn1 | + | MTase-Glo counter=4%
COC(=O)CCNC(=O)N1Cc2ccccc2-n2cccc2C1c1ccc(F)cc1 (stereo not given) | i
Cc1nc(-c2ccccc2)cc([C@H]2CN3CC[C@H]2C[C@@H]3CNS(C)(=O)=O)n1 | i
SMILES | Methyltransferases | others
COc1ccc(-c2cc([C@H]3CN4CC[C@H]3C[C@@H]4CN)nc(C)n2)cc1OC | + | MTase-Glo counter=-6%[85.7 µM]
CCC1c2cccn2-c2ccccc2CN1C(=O)Nc1ccc(C)cc1 (stereo not given) | i
CCc1ccccc1NC(=O)N1Cc2ccccc2-n2cccc2C1c1ccc(OC)c(OC)c1 (stereo not given) | i
COc1ccc(NC(=O)N2Cc3ccccc3-n3cccc3C2C)cc1OC (stereo not given) | i
CCOc1ccc(NC(=O)N2Cc3ccccc3-n3cccc3C2c2cccc(Cl)c2)cc1 (stereo not given) | i
CCOC(=O)C1CCC(CNC(=O)N2Cc3ccccc3-n3cccc3C2c2cccs2)CC1 (stereo not given) | i
COC1CCCC(C)OC(=O)Cc2cc(O)cc(O)c2C(=O)C1 (stereo not given) | i
CCc1ccc(C2c3cccn3-c3ccccc3CN2C(=O)Nc2ccc3c(c2)OCCO3)cc1 (stereo not given) | i
COc1ccc(C2c3cccn3-c3ccccc3CN2C(=O)Nc2cccc(Cl)c2)cc1OC (stereo not given) | i
C=CCN1CCC2(C)c3cc(O)ccc3C[C@H]1[C@H]2C | +
Oc1ccc2c(c1)C13CCCC[C@H]1[C@@H](C2)N(CC1CCC1)CC3 | +
Cc1ccc(NC(=O)N2Cc3ccccc3-n3cccc3C2c2ccc(F)cc2)cc1 (stereo not given) | i
COc1ccc(C2c3cccn3-c3ccccc3CN2C(=O)Nc2ccccc2C)cc1 (stereo not given) | i
CCC1CN2CCc3cc(OC)c(OC)cc3C2CC1CC1=NCCc2cc(O)c(OC)cc21 (stereo not given) | +
Cc1nnc2n1-c1sc(CCc3ccc(CC(C)C)cc3)cc1C(c1ccccc1Cl)=NC2C (stereo not given) | +
COc1ccccc1NC(=O)N1Cc2ccccc2-n2cccc2C1c1ccc(F)cc1 (stereo not given) | i
CCC1c2cccn2-c2ccccc2CN1C(=O)NC1CCCC1 (stereo not given) | i
CS(=O)(=O)NC[C@H]1C[C@@H]2CCN1C[C@@H]2CN1CCc2ccccc2C1 | i
COc1ccccc1-c1cc([C@H]2CN3CC[C@H]2C[C@@H]3CNS(=O)(=O)c2ccccc2)n(C)n1 | i
Cc1ccc(NC(=O)N2Cc3ccccc3-n3cccc3C2C)c(Cl)c1 (stereo not given) | i
CC(=O)c1cccc(NC(=O)NC[C@H]2C[C@@H]3CCN2C[C@@H]3c2cc(-c3ccc(F)cc3)nc(C)n2)c1 | + | MTase-Glo counter=?
COc1ccc(NC(=O)N2Cc3ccccc3-n3cccc3C2c2cccc(C)c2)cc1 (stereo not given) | i
Cc1cccc(C2c3cccn3-c3ccccc3CN2C(=O)Nc2cc(C)ccc2C)c1 (stereo not given) | i
